# Data taken from article PMC11006913.
# Molecular target: HOXC9 (Homo sapiens, UniProt P31274 178-260, R222W)
# Experiment: PBM; 200 nM protein, PBS
# Conditions: dsDNA, one strand shown
# HOXC9, sequence (P31274 178-260 R222W): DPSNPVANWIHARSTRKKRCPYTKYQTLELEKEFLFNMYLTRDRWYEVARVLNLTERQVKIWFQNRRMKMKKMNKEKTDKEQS
row,Sequence,binding signal
1,ATCGTAAA,"10.8 upbm affinity estimate (log intensity, higher = more binding, comparable within an allelic series)"
2,GTCGTAAA,"11 upbm affinity estimate (log intensity, higher = more binding, comparable within an allelic series)"
3,GCTATAAA,"11 upbm affinity estimate (log intensity, higher = more binding, comparable within an allelic series)"
4,CTCATAAA,"11.1 upbm affinity estimate (log intensity, higher = more binding, comparable within an allelic series)"
5,CTATTAAA,"11.1 upbm affinity estimate (log intensity, higher = more binding, comparable within an allelic series)"
6,ATAAAACA,"11.1 upbm affinity estimate (log intensity, higher = more binding, comparable within an allelic series)"
7,ACAATAAA,"11.1 upbm affinity estimate (log intensity, higher = more binding, comparable within an allelic series)"
8,ACATAAAA,"11.3 upbm affinity estimate (log intensity, higher = more binding, comparable within an allelic series)"
9,ATCATAAA,"10.9 upbm affinity estimate (log intensity, higher = more binding, comparable within an allelic series)"
10,CTATAAAA,"11.4 upbm affinity estimate (log intensity, higher = more binding, comparable within an allelic series)"
11,CTAATAAA,"11.1 upbm affinity estimate (log intensity, higher = more binding, comparable within an allelic series)"
12,GTTTATTA,"11.2 upbm affinity estimate (log intensity, higher = more binding, comparable within an allelic series)"
13,CCCTCACC,"9.7 upbm affinity estimate (log intensity, higher = more binding, comparable within an allelic series)"
14,CGCCACCG,"9.73 upbm affinity estimate (log intensity, higher = more binding, comparable within an allelic series)"
15,AATAAAAA,"11.2 upbm affinity estimate (log intensity, higher = more binding, comparable within an allelic series)"
16,ATTTTATG,"11.4 upbm affinity estimate (log intensity, higher = more binding, comparable within an allelic series)"
17,GCCATAAA,"10.9 upbm affinity estimate (log intensity, higher = more binding, comparable within an allelic series)"
18,CCTTGCAG,"9.74 upbm affinity estimate (log intensity, higher = more binding, comparable within an allelic series)"
19,GTCATAAA,"11.2 upbm affinity estimate (log intensity, higher = more binding, comparable within an allelic series)"
20,ATCGTTAA,"10.7 upbm affinity estimate (log intensity, higher = more binding, comparable within an allelic series)"

row,Sequence,binding signal
1,CCGCCTGC,"9.72 upbm affinity estimate (log intensity, higher = more binding, comparable within an allelic series)"
2,GTCGTTAA,"10.6 upbm affinity estimate (log intensity, higher = more binding, comparable within an allelic series)"
3,TCGTAAAA,"11.3 upbm affinity estimate (log intensity, higher = more binding, comparable within an allelic series)"
4,TCATAAAA,"11.3 upbm affinity estimate (log intensity, higher = more binding, comparable within an allelic series)"
5,CTCGTAAA,"11.1 upbm affinity estimate (log intensity, higher = more binding, comparable within an allelic series)"
6,CATTAAAA,"11 upbm affinity estimate (log intensity, higher = more binding, comparable within an allelic series)"
7,CCATAAAA,"11.6 upbm affinity estimate (log intensity, higher = more binding, comparable within an allelic series)"
8,CATTAAAC,"10.9 upbm affinity estimate (log intensity, higher = more binding, comparable within an allelic series)"
9,CATAAAAG,"11.2 upbm affinity estimate (log intensity, higher = more binding, comparable within an allelic series)"
10,AATTTTAT,"11.2 upbm affinity estimate (log intensity, higher = more binding, comparable within an allelic series)"
11,ACCATAAA,"10.9 upbm affinity estimate (log intensity, higher = more binding, comparable within an allelic series)"
12,ATAATAAA,"11.2 upbm affinity estimate (log intensity, higher = more binding, comparable within an allelic series)"
13,CATAAAAC,"11.3 upbm affinity estimate (log intensity, higher = more binding, comparable within an allelic series)"
14,CCTAGGGC,"9.68 upbm affinity estimate (log intensity, higher = more binding, comparable within an allelic series)"
15,ATTTATGA,"11.1 upbm affinity estimate (log intensity, higher = more binding, comparable within an allelic series)"
16,TCGTTAAA,"10.9 upbm affinity estimate (log intensity, higher = more binding, comparable within an allelic series)"
17,TAATAAAA,"11.7 upbm affinity estimate (log intensity, higher = more binding, comparable within an allelic series)"
18,ACTATAAA,"11 upbm affinity estimate (log intensity, higher = more binding, comparable within an allelic series)"
19,CATAAAAA,"11.4 upbm affinity estimate (log intensity, higher = more binding, comparable within an allelic series)"
